Laboratory results: PubChem BioAssay (NCATS)
Records with an inconclusive call do not appear. Unmarked numbers belong to inactive results. Activity calls are given as the source filed them. The call rests on the fitted dose curve; in most records, active means well fitted inhibition curve with a large enough effect; inconclusive means small, poorly fitted or top-dose-only effect; inactive means flat fitted curve, though single readings scatter.

Tested on: KB-3-1
Test: Cytotoxic Profiling of Annotated Libraries Using Quantitative High-Throughput Screening (AID 1296008); further: nearly all actives have a fitted effect of over 60% in size
Conditions: Five cell lines viability, CellTiter-Glo ATP luminescence, 48-72 h; max response: active compounds read low
Outline: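 Cells exposed to compounds for 48 or 72 hr at 37 degrees Celsius. Viability read as ATP-coupled luminescence with CellTiter-Glo after 10 min at room temperature.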
On the % scale 0 is the no-effect control and ±100 the full control effect; potency means the concentration at half of the fitted maximal effect.

SMILES | max response [%] | Potency
CC(C)(O/N=C(\C(=O)N[C@@H]1C(=O)N2C(C(=O)[O-])=C(C[n+]3ccccc3)CS[C@H]12)c1csc(N)n1)C(=O)O | -11.3 | –
C=CC[N@@+]12CC[C@@]34c5ccccc5N5/C=C6/[C@H]7C[C@H]8[C@@]9(CC[N@@+]8(CC=C)C/C7=C/CO)c7ccccc7N(/C=C(/[C@@H](C[C@@H]31)/C(=C\CO)C2)[C@H]54)[C@@H]69 | 19.7 | –
CCN(CC)CCCC(C)Nc1cc(/C=C/c2ccccc2Cl)nc2cc(Cl)ccc12 (stereo not drawn) | 0.54 | –
NC(=O)[C@H]1O[C@@H](O)[C@H](O)[C@@H](O)[C@@H]1O | 4.29 | –
Nc1nc(=O)n([C@@H]2CS[C@H](CO)O2)cc1F | 6.08 | –
O=P(O)(O)CP(=O)(O)O | -3.6 | –
Cn1c(O)c(N=NC(N)=S)c2ccccc21 | 8.19 | –
CC/C(=C(/CC)c1ccc(OP(=O)(O)O)cc1)c1ccc(OP(=O)(O)O)cc1 | -7.92 | –
CC(=O)Nc1c(I)c(C(=O)N[C@H]2C(O)O[C@H](CO)[C@@H](O)[C@@H]2O)c(I)c(N(C)C(C)=O)c1I (stereo partly drawn) | -7.33 | –
CCCCC(O)c1ccccc1 (stereo not drawn) | 6.09 | –
CC(=O)Oc1cccc(C(=O)O)c1OC(C)=O | -11.2 | –
Cc1cc(=O)c(C(=O)N[C@@H](C(=O)N[C@@H]2C(=O)N3C(C(=O)O)=C(CSc4nnnn4C)CS[C@H]23)c2ccc(O)cc2)c[nH]1 | 0.794 | –
Nc1nc2c(c(=O)[nH]1)N(C=O)C(CNc1ccc(C(=O)N[C@@H](CCC(=O)O)C(=O)O)cc1)CN2 (stereo partly drawn) | 0.559 | –
O=C(O)c1cc(N=Nc2ccc(O)c(C(=O)O)c2)ccc1O | -1.02 | –
NCC(O)CC(=O)O (stereo not drawn) | 3.49 | –
CC(C)(C)c1ccc2c(S(=O)(=O)O)c(C(C)(C)C)ccc2c1 | 3.96 | –
CO[C@@H]1[C@H](OC(=O)/C=C/C=C/C=C/C=C/C(=O)O)CC[C@]2(CO2)[C@H]1[C@@]1(C)O[C@@H]1CC=C(C)C | 2 | –
C=C(C)C1CC=C(C)CC1 (stereo not drawn) | 7.51 | –
C[C@H]1[C@@H](OC(=O)CCC(=O)O)O[C@@H]2OC3(C)CC[C@H]4[C@H](C)CC[C@@H]1[C@@]24OO3 | – | 16.4 µM (active)

SMILES | max response [%] | Potency
NC(N)=NCC1COc2ccccc2O1 (stereo not drawn) | -6.36 | –
CCCCCCCCCCCCCCCC(=O)OC[C@@H](O)[C@H]1OC[C@H](O)[C@H]1O | -3.59 | –
NC(=O)OCC(O)COc1ccc(Cl)cc1 (stereo not drawn) | 15.4 | –
CO[C@@]1(NC(=O)C2SC(=C(C(N)=O)C(=O)O)S2)C(=O)N2C(C(=O)O)=C(CSc3nnnn3C)CS[C@@H]21 (stereo partly drawn) | 1.97 | –
Nc1nc(NC2CC2)c2ncn([C@@H]3C=C[C@@H](CO)C3)c2n1 | 3.44 | –
O=C(NNCNNC(=O)c1ccncc1)c1ccncc1 | 1.42 | –
CC(C)(CO)[C@@H](O)C(=O)NCCCC(=O)O | -10.7 | –
CC1(C)[C@@H]2CC[C@@]1(C)[C@H](OC(=O)CSC#N)C2 | 3.19 | –
CCN(CC)C(=O)[C@]1(c2ccccc2)C[C@@H]1CN | 6.62 | –
CC(C)(C)C(=O)OCC(=O)[C@H]1CC[C@H]2[C@@H]3CCC4=CC(=O)CC[C@]4(C)[C@H]3CC[C@]12C | -9.73 | –
CCC(Cc1c(I)cc(I)c(O)c1I)C(=O)O (stereo not drawn) | -4.91 | –
CCCCC[C@H](O)/C=C/[C@H]1[C@H](O)CC(=O)[C@@H]1CCCCCCC(=O)O | 3.75 | –
O=C(O)/C=C/c1ccccc1 | 5.56 | –
O=C(O)COc1ccc(CCNS(=O)(=O)c2ccccc2)s1 | -3.19 | –
CC1=C(/C=C/C(C)=C/C=C/C(C)=C/C(=O)Oc2c(C)c(C)c3c(c2C)CC[C@@](C)(CCC[C@H](C)CCC[C@H](C)CCCC(C)C)O3)C(C)(C)CCC1 | -1.1 | –
C=CC[N+]1([C@H]2C[C@H]3[C@@H]4CC[C@H]5C[C@H](O)[C@@H](N6CCOCC6)C[C@]5(C)[C@H]4CC[C@]3(C)[C@H]2OC(C)=O)CCCC1 | 7.82 | –
COc1ccc([C@@H]2CC(=O)c3c(O)cc(O[C@@H]4O[C@H](CO[C@@H]5O[C@@H](C)[C@H](O)[C@@H](O)[C@H]5O)[C@@H](O)[C@H](O)[C@H]4O)cc3O2)cc1O | -3.21 | –
CCc1ncnc2cc(OC)c(OC)cc12 | -4.18 | –
C[Se]CC[C@H](N)C(=O)O | 0.415 | –
